Drawing on publication PMC11062922 (Nature Chemical Biology, 2023), this text covers potency estimated from few doses, EC50 and Kd for 13 compounds.

Where two headings read alike, the source gives them in different places.

What all share (design): species or system human, MV4-11 + K-562 + COLO205 + SK-N-BE2 + OVCAR-8
In assay [1] the test system is AGK. As to conditions: read-out: apparent Kd, compound concentrations: 100 nM and 1000 nM (sheet 'Samples'), n = 1.
For assay [2], the system named is ARAF. The note with it: read-out: apparent Kd, compound concentrations: 100 nM and 1000 nM (sheet 'Samples'), n = 1.
Assay [3] relates to BMPR1A. As to conditions: read-out: apparent Kd, n = 1.
Assay [4] has as its system BRAF. As to conditions: read-out: apparent Kd, compound concentrations: 100 nM and 1000 nM (sheet 'Samples'), n = 1.
For assay [5], the system named is DCK. As to conditions: read-out: apparent Kd, compound concentrations: 100 nM and 1000 nM (sheet 'Samples'), n = 1.
Assay [6] concerns ERBB3. As to conditions: read-out: apparent Kd, compound concentrations: 100 nM and 1000 nM (sheet 'Samples'), n = 1.
Assay [7] relates to FECH. The note with it: read-out: apparent Kd, compound concentrations: 100 nM and 1000 nM (sheet 'Samples'), n = 1.
Assay [8] deals with IGF1R. The note with it: read-out: apparent Kd, compound concentrations: 100 nM and 1000 nM (sheet 'Samples'), n = 1.
Assay [9] deals with INSR. As to conditions: read-out: apparent Kd, compound concentrations: 100 nM and 1000 nM (sheet 'Samples'), n = 1.
Assay [10] has as its system LIMK2. The note with it: read-out: apparent Kd, n = 1.
The test system of assay [11] is MAP2K3. As to conditions: read-out: apparent Kd, compound concentrations: 100 nM and 1000 nM (sheet 'Samples'), n = 1.
The subject of assay [12] is MAP3K12. The note with it: read-out: apparent Kd, compound concentrations: 100 nM and 1000 nM (sheet 'Samples'), n = 1.
Assay [13] relates to MAP3K2. As to conditions: read-out: apparent Kd, compound concentrations: 100 nM and 1000 nM (sheet 'Samples'), n = 1.
The subject of assay [14] is MAP3K5. The note with it: read-out: apparent Kd, compound concentrations: 100 nM and 1000 nM (sheet 'Samples'), n = 1.
Assay [15] deals with NEK2. The note with it: read-out: apparent Kd, compound concentrations: 100 nM and 1000 nM (sheet 'Samples'), n = 1.
Assay [16] deals with PIK3C2B. The note with it: read-out: apparent Kd, compound concentrations: 100 nM and 1000 nM (sheet 'Samples'), n = 1.
The test system of assay [17] is SPR. The note with it: read-out: apparent Kd, n = 1.
The test system of assay [18] is ZAK. The note with it: read-out: apparent Kd, compound concentrations: 100 nM and 1000 nM (sheet 'Samples'), n = 1.
The test system of assay [19] is CSNK1D. The note with it: compound concentrations:0.3nM, 1nM, 3nM, 10nM, 30nM, 100nM, 300nM, 1000nM,R2:0.90408083948088502,slope:1.4813297755061099,EC50 Standard Error, by the legend:Standard error of the EC50 estimation as provided by the drc package.
The test system of assay [20] is CSNK1E. The note with it: compound concentrations:0.3nM, 1nM, 3nM, 10nM, 30nM, 100nM, 300nM, 1000nM,R2:0.89444069129231096,slope:0.86279178326481998,EC50 Standard Error, by the legend:Standard error of the EC50 estimation as provided by the drc package.
Setting [21] is: compound concentrations:100 nM and 1000 nM (sheet 'Samples').
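Wherever EC50 is given: competition pulldown with Kinobeads ε in cell lysates, inhibitor preincubated 45 min at 4 °C, bound kinases quantified by LC–MS/MS against DMSO control.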
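Wherever Kd is given: competition pulldown with Kinobeads ε in cell lysates, inhibitor preincubated 45 min at 4 °C, bound kinases quantified by LC–MS/MS against DMSO control.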

As for `Cn1ncc2c(N)ncnc21` [SKF-18267], the potency estimated from few doses is 1420 nM in [1] (CATDS: 3.9029734313372399E-3); 874 nM in assay [2] (CATDS: 4.8255610001080402E-3); 595 nM in assay [3] (compound concentrations: 100 nM and 1000 nM (sheet 'Samples'), CATDS: 5.9129989995003003E-3); 1870 nM in assay [4] (CATDS: 3.54255463702716E-3); 987 nM in assay [5] (CATDS: 4.5565133541076702E-3); 1340 nM in assay [6] (CATDS: 3.9998602619286698E-3). The potency estimated from few doses in [7] (CATDS: 4.0094324755209198E-3) is 1330 nM; in assay [8] (CATDS: 4.3813441316225901E-3), 1080 nM; in [9] (CATDS: 4.5573832930641796E-3), 986 nM; in assay [10] (compound concentrations: 100 nM and 1000 nM (sheet 'Samples'), CATDS: 3.7102033319592401E-3) it was 1630 nM; in assay [11] (CATDS: 4.14742483783686E-3), 1220 nM; in assay [12] (CATDS: 4.9126246890692504E-3) it was 843 nM. Besides, the potency estimated from few doses was 1140 nM in assay [13] (CATDS: 4.2783500511549997E-3); 1110 nM in assay [14] (CATDS: 4.32123334572214E-3); 964 nM in assay [15] (CATDS: 4.6073088162857699E-3); 539 nM in [16] (CATDS: 6.2624130491241497E-3); 876 nM in [17] (compound concentrations: 100 nM and 1000 nM (sheet 'Samples'), CATDS: 4.8201807384516803E-3); 1260 nM in assay [18] (CATDS: 4.0930423662174304E-3).
As a reminder, the EC50 is the concentration that produces a half-maximal response. As for `Cl.NCc1ccc(-c2nc(-c3ccc(Cl)c(O)c3)c(-c3ccncc3)[nH]2)cc1` [SB-476429-A], the potency estimated from few doses in assay [17] (setting [21]) was 32.3 nM. In addition, the EC50 in assay [19] is 300 nM; in assay [20], 642 nM. Further, the Kd is 300 nM in assay [19] (read-out: apparent Kd) and 642 nM in [20] (read-out: apparent Kd).
Turning to `COc1ccc(Nc2ncc(C#N)c(Nc3ccccc3C(N)=O)n2)cc1N1CCN(C)CC1.Cl` [GSK1558669A], the figures for the potency estimated from few doses in assay [8] (CATDS: 6.9220248980982396E-3), in assay [9] (CATDS: 7.0439666537016601E-3) and in assay [15] (CATDS: 6.7574361761292799E-3) were 752 nM, 692 nM and 849 nM, respectively.
`O=C1N=C(NCCCc2ccccc2)S/C1=C\c1ccc2ncccc2c1` [RO4493941-000]: in [7] (CATDS: 5.9450857327724899E-2), the potency estimated from few doses was 1950 nM.
On to `Cl.Cl.NC(CNC(=O)c1cc(Br)c(-c2ccnc3[nH]ccc23)s1)c1ccccc1.NC(CNC(=O)c1cc(Br)c(-c2ccnc3[nH]ccc23)s1)c1ccccc1` (stereo not shown) [GSK1322949A], for which the values for the potency estimated from few doses in assay [1] (CATDS: 3.3484364918531399E-2), in [2] (CATDS: 6.3043035692660204E-2) and in assay [12] (CATDS: 3.2066551551393298E-2) were 953 nM, 316 nM and 1040 nM, respectively.
As to `CCn1c(-c2cccnc2O)nc2cnccc21` [SB-736715], the potency estimated from few doses in [5] (CATDS: 1.18043457558384E-2) is 2290 nM.
As for `CC(C)Oc1ccc2c(-c3ccnc(Nc4ccc(N5CCN(C)CC5)cc4)n3)cnn2n1` [GW696155X], in assay [10] (setting [21]), the potency estimated from few doses was 883 nM.
For the compound `CNCc1ccc(-c2cc(-c3nc(-c4ccc(S(=O)(=O)C(C)C)cc4)cnc3N)on2)cc1` [VE-822], the potency estimated from few doses in assay [3] (setting [21]) is 764 nM.
On to `O=C(O)C(F)(F)F.O=C(O)C(F)(F)F.O=c1[nH]ccc2nc(N[C@@H]3CCCNC3)nc(Nc3ccc(S(=O)(=O)N4CCOCC4)cc3)c12.O=c1[nH]ccc2nc(N[C@@H]3CCCNC3)nc(Nc3ccc(S(=O)(=O)N4CCOCC4)cc3)c12` [GSK2177277A], for which the figures for the potency estimated from few doses in assay [11] (CATDS: 6.4169710439364001E-3) and in assay [13] (CATDS: 7.1783793001346102E-3) were 1550 nM and 889 nM, respectively.
For the compound `CNCC1CCn2c(c(C3=C(c4cn(C)c5ccccc45)C(=O)NC3=O)c3ccccc32)C1` (stereo not shown) [RO0318676-000], the potency estimated from few doses in [4] (CATDS: 2.6106742003508401E-2) is 2340 nM.
In the case of `CC(C)N1CC(=O)N(C)c2cnc(Nc3cccc(S(=O)(=O)CCN4CCOCC4)c3)nc21` [BI00009348], the values for the potency estimated from few doses in [14] (CATDS: 5.27372855942096E-2) and in assay [18] (CATDS: 5.0114665499168799E-2) were 1550 nM and 1820 nM, respectively.
For the compound `CNc1nccc(-c2ccc3c(N)n[nH]c3c2)n1` [GSK2206003A], the potency estimated from few doses in assay [6] (CATDS: 5.0565668903585798E-2) is 1580 nM.
Regarding `CCC(CC)(CC)n1cnc2c(N)ncnc21` [SKF-97620], in assay [16] (CATDS: 4.5061031673298398E-2), the potency estimated from few doses was 395 nM.
